± gives the standard deviation of the averaged measurements. The full ranking holds about 25,000 sequences; the median of “ln(normalized median fluorescence intensity)” is about 8.9, and the highest 2% start at about 10. The sample holds the highest values, similar sequences and a random draw of the others, so the mix is not that of the screen.
The sequences below were run on PfAP2-LT AP2 domain (GST-tagged) (assay: gcPBM binding intensity (ln(normalized median fluorescence intensity)); higher = stronger DNA binding).
Method in brief: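 GST-tagged P. falciparum DNA-binding domains produced in E. coli were incubated for 1 h on an Agilent 4 × 180k array of primer-extended double-stranded 36-bp intergenic genomic probes with negative controls. Binding intensity is the highest Masliner-normalised natural-log median intensity across replicate spots of either probe orientation, with bound protein detected by Alexa488 anti-GST antibody at 488 nm.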

Sequence	gcPBM binding intensity (ln)
AAATAATATAAACATACACACACACCGATATATATA [CACACA_site8945]	9.92 ± 0.17
TTTTCTTCATAAATGCTGCACTGGTTTAAGCATGAT	8.6 ± 0.46
AAAATTTAATATAATGCACACATAAAAAAAAAATCA [CACACA_site7882]	8.87 ± 0.42
GAAATATTGAAACACACACACAAACATATATATATA [CACACA_site1911]	10.1 ± 0.26
ACCTATTTCAAACACACACACACACCCACAAACATA [CACACA_site977]	10.1 ± 0.33
AACATACACATATACACACACACATATATACCTATA [CACACA_site6643]	10 ± 0.31
TATATATATGGACACACACACACATATATATATATA [CACACA_site6121]	10.3 ± 0.23
AAAAAAAAAAAACACACACACAAAAAAAAATATATA [CACACA_site1105]	9.85 ± 0.54
CATACACGCGGACACACACACACACGCATATATAAC [CACACA_site6427]	10.1 ± 0.23
TTGTTTCCGATGAAAGAAAGGAAATTATAATATATC [GTGCAC_negctrl_site516]	8.43 ± 0.44
GATAAAATAGGACCATATTCTTTAAAACGATAAAAT [XGTACX_negctrl_site405]	8.73 ± 0.51
CAATATAAAAAACACACGCACACAAAAAAAAAAAAA [CACACA_site3521]	9.46 ± 0.42
GAAATGGGTAAACATACACACACACCGATATATATA [CACACA_site8610]	9.87 ± 0.23
GATAATTATGGACACACACACACACCCACAACTAAA [CACACA_site8824]	10.2 ± 0.35
GGGCATATAATATAAAGTACAGGACTATAAAAATAT [XGTACX_site4481]	8.86 ± 0.59
ACCTACATAACATACACACGCATATATATAATTTTA [CACACA_site2847]	9.22 ± 0.33
AAAAAAAAATTAAAAACACACATATATATATATATA [CACACA_site1580]	9.73 ± 0.014
AAGAACAGAACGTACACACACATATATATATATATA [CACACA_site3457]	10.2 ± 0.28
AACTATTACTTTCTTTCACACATTTTTTTTTTTTTT [CACACA_site5355]	8.94 ± 0.59
AAAAAACACCCATACACACACACACCGATATATATA [CACACA_site5808]	10.2 ± 0.24
ATACGACAAATATAAAGTACAAGCTTGGTTTTTATA [XGTACX_site8103]	8.88 ± 0.59
AAAATATATGAAAACAGTACATATAAAAATTAAAAA [XGTACX_site2594]	8.75 ± 0.64
CATATTATTTATATTTGTACACAGCGATATGAAATA [XGTACX_site7717]	8.68 ± 0.35
GGTAAGTACGACTTGACACACATACCCATATATATA [CACACA_site4837]	9.2 ± 0.55

Sequence	gcPBM binding intensity (ln)
TTTCTTTTTTTTTTTTTTTCTGGCTTTTTCTCTTTT [TGCATGCA_negctrl_site599]	8.69 ± 0.49
AAAAAAGATAATTATGCACACACACCCACCCACCCA [CACACA_site8825]	10.085 ± 0.0071
AAATATATTATATCATATATTAAAGCATATATTAAA [CACACA_negctrl_site1624]	8.43 ± 0.42
GGCATACACGAACACACACACACACGCACATATATA [CACACA_site6426]	10.5 ± 0.36
TTTTTTTAATGATATTGTACATTAATAAAAAATATG [XGTACX_site1719]	8.12 ± 0.59
TATTTTTATTTTACATTATTTGTTTATAATTCTTAA [CACACA_negctrl_site1358]	8.53 ± 0.57
TATTTTTTTTCGTAATGTACATAAAAAATGCAAAAA [XGTACX_site8491]	8.27 ± 0.36
AATTAAAAAAAATACACACACACATACCCATATATA [CACACA_site5767]	9.85 ± 0.28
TGGGAAGGGTGGGAAACTTTATCAAAAACTTATTAC [GTGCAC_negctrl_site16]	8.98 ± 0.24
ATATATATAAAACACACACACAAAAAAAATAAAGAC [CACACA_site117]	10.1 ± 0.28
TCTTTTTTTTTTACTAGTACTTAAAAAAAAAATATG [XGTACX_site4395]	8.28 ± 0.55
AATATGAATATCTATACACACACATATATATACACA [CACACA_site8459]	9.45 ± 0.26
ATATATTTTGTTATGGTGCGTAAGAAATATATTCTT [GTGCAC_site9825]	8.73 ± 0.43
AATAGGATATGGTACATTTTTTGTATACTTTTTGTT [CACACA_negctrl_site1804]	8.91 ± 0.47
TCAAAGCACCCATACACACACATATATATATATATA [CACACA_site4317]	10.2 ± 0.18
CACCCATAAATATACACACGCACAACACAAAATAAA [CACACA_site2903]	9.63 ± 0.41
TATATATACAGACACATACACACAAATAAAAAAACA [CACACA_site3413]	9.39 ± 0.35
ATAAAATACAGATAAACACACATATAAACACCCATA [CACACA_site5381]	9.56 ± 0.32
AACACGCGCAGACACACACACACACCCACATATATA [CACACA_site2205]	10.3 ± 0.27
GTAAGAAACAGACACACACACATATAAATATAAATA [CACACA_site6515]	9.86 ± 0.49
ATATATAATATTTTTATTTTTATTTTTTTTTTATGA [TGCATGCA_negctrl_site577]	8.34 ± 0.49
AATACATATAAAAGTACACACACACCCATATATATA [CACACA_site8220]	9.97 ± 0.13
AAAAAATAATAATAAAATGAATAGATATGTATTTAT [TGCATGCA_negctrl_site210]	8.63 ± 0.52
TTTTTGTAATATTATGATGTCATATATATATATATA [XGTACX_negctrl_site618]	9.035 ± 0.078
